Potency and outcome data for 28 molecules are collected here from PubChem BioAssay (NCATS).

The target in assay [1] is Cytochrome P450 2D6 (Homo sapiens) (UniProt P10635). In words: Cytochrome P450 family 2 subfamily D member 6 (CYP2D6) small molecule antagonists: luciferase biochemical (cell-free) qHTS assay (AID 1645840). Note: nearly all actives have a fitted effect of over 55% in size. Note: potency is the fitted concentration of half-maximal effect. Put shortly: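 P450-Glo CYP2D6 system: proluciferin substrate converted by enzyme to luciferin, read by luminescence proportional to activity. Enzyme-substrate mix with compound 10 min at room temperature, then NADPH regeneration 1 h before detection reagent.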
Cytochrome P450 2D6 (Homo sapiens), sequence (P10635 whole entry, looked up): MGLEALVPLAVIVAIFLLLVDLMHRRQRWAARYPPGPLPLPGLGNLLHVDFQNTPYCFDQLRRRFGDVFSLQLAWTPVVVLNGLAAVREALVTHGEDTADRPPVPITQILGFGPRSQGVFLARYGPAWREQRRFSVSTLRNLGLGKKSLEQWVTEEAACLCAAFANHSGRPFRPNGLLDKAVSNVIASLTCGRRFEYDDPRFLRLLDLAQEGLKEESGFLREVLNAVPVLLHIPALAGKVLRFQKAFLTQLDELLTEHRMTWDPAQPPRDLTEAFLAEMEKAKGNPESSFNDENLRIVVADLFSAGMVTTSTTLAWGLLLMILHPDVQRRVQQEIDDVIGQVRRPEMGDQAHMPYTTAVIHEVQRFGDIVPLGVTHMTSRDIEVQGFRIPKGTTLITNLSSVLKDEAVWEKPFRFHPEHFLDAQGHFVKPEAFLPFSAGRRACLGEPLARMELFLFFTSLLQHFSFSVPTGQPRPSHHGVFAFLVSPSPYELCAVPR
Background: qHTS replaces the single test concentration by a dilution series.

The target in assay [2] is Cytochrome P450 2C9 (Homo sapiens) (UniProt P11712). The assay is described as follows: Cytochrome P450 family 2 subfamily C member 9 (CYP2C9) small molecule antagonists: luciferase biochemical (cell-free) qHTS assay (AID 1645842). Note: nearly all actives have a fitted effect of over 55% in size. Note: potency is the fitted concentration of half-maximal effect. In a few lines: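 P450-Glo CYP2C9 system: proluciferin substrate with enzyme in mix containing 0.4% BSA, 10 min at room temperature, then NADPH regeneration solution added and incubated 1 h at 37C. Detection reagent stopped reaction; luminescence read after 20 min as RLU.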
Cytochrome P450 2C9 (Homo sapiens), sequence (P11712 whole entry, looked up): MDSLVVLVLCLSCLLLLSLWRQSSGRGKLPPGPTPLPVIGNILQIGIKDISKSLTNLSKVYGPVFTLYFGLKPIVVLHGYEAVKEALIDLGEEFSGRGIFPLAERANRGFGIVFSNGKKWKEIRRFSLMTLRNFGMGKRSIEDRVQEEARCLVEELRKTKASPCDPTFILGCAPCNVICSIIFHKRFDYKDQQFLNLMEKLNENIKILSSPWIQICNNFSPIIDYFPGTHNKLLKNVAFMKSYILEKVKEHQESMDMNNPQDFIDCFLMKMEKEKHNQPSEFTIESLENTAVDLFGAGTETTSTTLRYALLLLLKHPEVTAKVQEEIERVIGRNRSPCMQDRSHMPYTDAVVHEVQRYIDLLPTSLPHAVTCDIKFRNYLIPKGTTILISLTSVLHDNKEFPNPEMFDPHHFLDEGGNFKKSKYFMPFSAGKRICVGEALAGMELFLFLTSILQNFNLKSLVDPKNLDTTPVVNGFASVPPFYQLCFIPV

Assay [3] can be described thus: Primary qHTS for inhibitors of nuclear receptor binding SET domain protein 2 (NSD2) in an isogenic RCH-ACV NSD2 p.E1099K mutant (9B) (AID 1645876; active = well fitted curve in the direction sought with a large enough effect; an effect the other way counts as inactive or inconclusive; note: nearly all actives have a fitted effect of over 70% in size; note: potency is the fitted concentration of half-maximal effect).
Assay [4] addresses N-terminal Xaa-Pro-Lys N-methyltransferase 1 (Homo sapiens) (UniProt Q9BV86). In words: Confirmatory qHTS for Inhibitors of N-terminal methyltransferase 1 (NTMT1): MTaseGlo Assay (AID 1645874; active = well fitted curve in the direction sought with a large enough effect; an effect the other way counts as inactive or inconclusive;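 note: luminescence from SAH made as NTMT1 methylates SPKRIA peptide using SAM; series mostly up to about 100 µM; nearly all actives have a fitted effect of over 65% in size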). In a few lines:
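Room-temperature NTMT1 reaction, 30 min, with 100 uM SAM and 1 uM SPKRIA substrate; enzyme 125 nM. Read-out: MTase-Glo luminescence, normalized to no-enzyme and DMSO controls.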

Assay [5] has as its target Rap guanine nucleotide exchange factor 3 (Homo sapiens) (UniProt O95398). The assay is described as follows: Confirmatory qHTS for agonist of cAMP-regulated guanine nucleotide exchange factor 3 (EPAC1) (AID 1645881; active = well fitted curve in the direction sought with a large enough effect; an effect the other way counts as inactive or inconclusive;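 note: EPAC1 catalysed release of BODIPY-GDP from Rap1B seen as fluorescence loss; nearly all actives have a fitted effect of over 75% in size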).
Assay [6] concerns the target Rap guanine nucleotide exchange factor 4 (Homo sapiens) (UniProt Q8WZA2). The assay is described as follows: Confirmatory qHTS for agonist of cAMP-regulated guanine nucleotide exchange factor 4 (EPAC2) (AID 1645884; active = well fitted curve in the direction sought with a large enough effect; an effect the other way counts as inactive or inconclusive;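 note: nucleotide exchange releases bodipy-GDP from Rap1 and this lowers its fluorescence; nearly all actives have a fitted effect of over 65% in size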).
Assay [7] is described as follows: Primary qHTS for inhibitors of nuclear receptor binding SET domain protein 2 (NSD2) in an RCH-ACV wild type WT cells (2C) (AID 1645877; active = well fitted curve in the direction sought with a large enough effect; an effect the other way counts as inactive or inconclusive; note: nearly all actives have a fitted effect of over 70% in size; note: potency is the fitted concentration of half-maximal effect).

Several values for one entry are separate records, joined by “and”; a condition that tells them apart may be missing. Equal values may be shown once. Records with an inconclusive call do not appear. Activity calls are given as the source filed them. Unless noted, calls come from the whole dose curve; as a rule, active = well fitted curve in the direction sought with a large enough effect in the repeat runs; inconclusive = weak or mixed curves; inactive = no such curve, though single readings can be large; an effect the other way counts as inactive or inconclusive.

N-terminal Xaa-Pro-Lys N-methyltransferase 1 (Homo sapiens), sequence (Q9BV86 whole entry, looked up): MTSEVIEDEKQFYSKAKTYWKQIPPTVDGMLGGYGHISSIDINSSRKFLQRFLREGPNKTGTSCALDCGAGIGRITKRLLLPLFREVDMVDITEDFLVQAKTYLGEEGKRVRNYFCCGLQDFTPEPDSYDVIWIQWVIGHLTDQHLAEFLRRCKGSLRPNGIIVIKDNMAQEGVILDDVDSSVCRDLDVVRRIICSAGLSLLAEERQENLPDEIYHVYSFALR
Rap guanine nucleotide exchange factor 3 (Homo sapiens), sequence (O95398 whole entry, looked up): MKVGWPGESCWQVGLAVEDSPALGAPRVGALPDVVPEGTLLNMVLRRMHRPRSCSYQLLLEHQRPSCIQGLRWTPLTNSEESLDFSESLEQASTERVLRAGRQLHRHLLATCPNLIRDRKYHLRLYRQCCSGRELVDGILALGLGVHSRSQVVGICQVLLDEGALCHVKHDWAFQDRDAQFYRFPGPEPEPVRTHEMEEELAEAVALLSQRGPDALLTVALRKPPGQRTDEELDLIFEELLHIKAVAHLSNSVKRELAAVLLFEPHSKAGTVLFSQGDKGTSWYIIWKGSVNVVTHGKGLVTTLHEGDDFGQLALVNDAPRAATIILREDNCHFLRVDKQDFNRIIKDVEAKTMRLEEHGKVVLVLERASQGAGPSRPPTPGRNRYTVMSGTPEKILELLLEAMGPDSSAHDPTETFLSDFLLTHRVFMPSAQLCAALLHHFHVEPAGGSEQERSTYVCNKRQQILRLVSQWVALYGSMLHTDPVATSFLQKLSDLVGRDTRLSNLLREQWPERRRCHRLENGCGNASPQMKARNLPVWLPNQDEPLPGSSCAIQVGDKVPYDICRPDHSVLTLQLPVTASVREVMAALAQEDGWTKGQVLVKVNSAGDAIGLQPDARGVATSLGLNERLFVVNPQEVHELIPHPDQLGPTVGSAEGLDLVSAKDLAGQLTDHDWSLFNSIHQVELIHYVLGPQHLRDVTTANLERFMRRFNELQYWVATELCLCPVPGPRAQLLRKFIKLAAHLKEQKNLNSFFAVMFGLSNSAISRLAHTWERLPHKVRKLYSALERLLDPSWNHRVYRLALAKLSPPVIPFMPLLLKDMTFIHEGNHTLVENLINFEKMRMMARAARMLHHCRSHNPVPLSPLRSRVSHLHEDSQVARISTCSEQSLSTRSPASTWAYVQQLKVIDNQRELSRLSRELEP
Rap guanine nucleotide exchange factor 4 (Homo sapiens), sequence (Q8WZA2 whole entry, looked up, the tested form may be a part): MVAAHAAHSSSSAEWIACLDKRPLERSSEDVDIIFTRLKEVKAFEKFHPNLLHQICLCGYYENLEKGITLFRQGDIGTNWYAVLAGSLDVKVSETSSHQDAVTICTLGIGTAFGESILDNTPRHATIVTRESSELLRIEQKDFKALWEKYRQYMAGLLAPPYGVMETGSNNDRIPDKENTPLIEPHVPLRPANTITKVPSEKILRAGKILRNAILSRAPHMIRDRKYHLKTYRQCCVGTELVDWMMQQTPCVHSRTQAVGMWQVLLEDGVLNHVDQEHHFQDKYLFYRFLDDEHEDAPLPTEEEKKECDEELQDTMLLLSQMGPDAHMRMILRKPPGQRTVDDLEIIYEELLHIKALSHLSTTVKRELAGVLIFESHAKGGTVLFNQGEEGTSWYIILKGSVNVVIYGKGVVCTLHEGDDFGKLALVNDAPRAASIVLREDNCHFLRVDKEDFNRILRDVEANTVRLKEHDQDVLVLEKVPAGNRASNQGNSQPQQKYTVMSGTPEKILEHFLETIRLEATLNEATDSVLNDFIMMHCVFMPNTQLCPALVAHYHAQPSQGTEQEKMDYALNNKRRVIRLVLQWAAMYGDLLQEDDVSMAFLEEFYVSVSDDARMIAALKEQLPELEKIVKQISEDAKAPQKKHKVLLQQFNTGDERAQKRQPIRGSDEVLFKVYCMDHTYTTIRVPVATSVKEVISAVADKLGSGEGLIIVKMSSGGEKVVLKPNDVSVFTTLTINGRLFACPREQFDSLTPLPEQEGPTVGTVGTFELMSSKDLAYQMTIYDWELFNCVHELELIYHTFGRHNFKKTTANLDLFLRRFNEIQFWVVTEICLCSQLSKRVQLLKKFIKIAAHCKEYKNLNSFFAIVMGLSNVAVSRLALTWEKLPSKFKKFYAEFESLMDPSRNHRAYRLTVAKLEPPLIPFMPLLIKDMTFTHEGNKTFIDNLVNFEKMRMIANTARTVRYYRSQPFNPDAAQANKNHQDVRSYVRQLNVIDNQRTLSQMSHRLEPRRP

With `Nc1cccc(CNC(=O)c2ccc(Oc3ccc(OCc4cccc(F)c4)cc3)nc2)c1`, the Potency result in assay [1] was “inactive”. Further, the Potency in assay [2] was 9.52 µM (active); in assay [3], 11.5 µM (active).

Take `CCCc1cc(C)n(C)c(=O)c1CN(C)C(=O)c1cc(-c2ccc(N3CCN(C(C)C)CC3)nc2)cc2c1cnn2C(C)C`: the Potency result in assay [1] and in assay [3] was “inactive” in each case. Moreover, the Potency in assay [2] is 0.601 µM (active).

`O=C(NCCN1CCOCC1)c1cc2c(Oc3ccc(NC(=O)C4(C(=O)Nc5ccc(F)cc5)CC4)cc3)ccnc2[nH]1`: the Potency in assay [1] is 19 µM (active); in assay [2] it was 12 µM (active); in assay [3], 23 µM (active).

For the molecule `O=C(NCC1(N2CCN(c3ccccc3)CC2)CCOCC1)c1cccnc1Sc1ccccc1`, the Potency result in assay [1] and in assay [3] was “inactive” in each case. In assay [2], the Potency is 3.79 µM (active).

Take `Cc1ccc(C2(C(=O)N3CCC(n4nc(-c5ccccc5)oc4=O)CC3)CC2)cc1`: the results for the Potency in assay [1] and in assay [2] were 13.5 µM (active) and 0.756 µM (active), respectively. In assay [3], the Potency entry was “inactive”.

As to `N#Cc1ccc(Nc2nc(-c3ccc(O)cc3O)cs2)cc1C(F)(F)F`, the Potency in assay [1] was 5.35 µM (active); in assay [2], 1.69 µM (active); in assay [3] it was 16.3 µM (active). Moreover, the Potency result in assay [4] is “inactive”. Further, the molecule was called inactive in assay [5] and in assay [6].

Regarding `COc1ccc(NC(=O)c2ccc(C(=N)N(C)C)cc2)c(C(=O)Nc2ccc(Cl)cn2)c1`, the Potency entry in assay [1] and in assay [3] was “inactive” throughout. Also, the Potency in assay [2] was 3.79 µM (active).

Turning to `CN(C)C(=O)Nc1cc(-c2ccccc2)ccc1N(C)C`, the Potency entry in assay [1], in assay [4] and in assay [7] was “inactive” throughout. Besides, the Potency in assay [2] is 15.1 µM (active).

For the molecule `COc1ccc2c(NC(=O)Nc3cccc(C(F)(F)F)n3)ccnc2c1`, in assay [1], the Potency result was “inactive”. The Potency was 3.01 µM (active) in assay [2], 4.09 µM (active) in assay [3] and 3.25 µM (active) in assay [7].

For the molecule `COc1cc(OC)c2c(=O)[nH]c(-c3cc(C)c(OCCO)c(C)c3)nc2c1`, the Potency result in assay [1] is “inactive”. The Potency in assay [2] was 12 µM (active) and 10.7 µM (active); in assay [3] it was 12.9 µM (active) and 14.8 µM (active); in assay [7], 10.3 µM (active) and 11.8 µM (active).

For `CC(C)[C@@H](c1ccc(C(F)(F)F)cc1CN(Cc1cc(C(F)(F)F)cc(C(F)(F)F)c1)c1nnn(C)n1)N1CCC(C(=O)O)CC1`, the values for the Potency in assay [1], in assay [2] and in assay [3] were 12 µM (active), 15.1 µM (active) and 25.8 µM (active), respectively.

Regarding `CCN(c1cc(-c2ccc(CN3CCOCC3)cc2)cc(C(=O)NCc2c(C)cc(C)[nH]c2=O)c1C)C1CCOCC1`, the Potency in assay [1] was 23.9 µM (active); in assay [2], 3.38 µM (active). The Potency entry in assay [3] is “inactive”.

With `COc1ccc(-c2csc(NC(=O)[C@H]3CCCCN3S(=O)(=O)c3ccc(C)cc3)n2)cc1`, the Potency entry in assay [1] was “inactive”. Moreover, the Potency is 2.13 µM (active) in assay [2] and 18.3 µM (active) in assay [3].

As for `CC(C)(C)Oc1ccc(OCC2Cc3ccccc3CN2C(=O)c2cccc3ccccc23)cc1` (stereo not drawn), the Potency result in assay [1] and in assay [3] was “inactive” throughout. Moreover, in assay [2], the Potency was 1.69 µM (active).

As for `O=S(=O)(N[C@H]1CCCC[C@@H]1N1CCOCC1)c1ccc(Cl)cc1`, the Potency in assay [1] and in assay [2] was 5.35 µM (active) each time. The Potency result in assay [3] was “inactive”.

For `Cc1cn2cc(C(=O)N(C)CCO)cc(NC3CCOc4cccc(C)c43)c2n1` (stereo not drawn), the Potency result in assay [1], in assay [3] and in assay [7] was “inactive” in each case. Also, the Potency in assay [2] is 19 µM (active).

In the case of `O=C(NCCCn1ccnc1)c1cc(-c2ccco2)on1`, the Potency was 8.49 µM (active) in assay [1], 9.52 µM (active) in assay [2], 14.5 µM (active) in assay [3] and 10.3 µM (active) in assay [7].

Take `CCOC(=O)N1c2ccc(C(F)(F)F)cc2C(N(Cc2cc(C(F)(F)F)cc(C(F)(F)F)c2)C(=O)OC)CC1CC` (stereo not drawn): the Potency result in assay [1], in assay [2], in assay [3] and in assay [7] was “inactive” in each case.

As for `Cc1cc2sc(NC(=O)Cc3ccccc3)nc2cc1Cl`, the Potency result in assay [1], in assay [2], in assay [3] and in assay [7] was “inactive” throughout.

`CCOC(=O)c1cnn(-c2ccccc2)c1NC(=O)c1cc2nc(-c3ccco3)cc(C(F)(F)Cl)n2n1`: the Potency result in assay [1], in assay [3] and in assay [7] was “inactive” throughout. Also, the Potency in assay [2] was 3.38 µM (active).

Regarding `NC(=O)N1CCC(CC(=O)N2CCC(C3c4ncc(Br)cc4CCc4cc(Cl)cc(Br)c43)CC2)CC1` (stereo not drawn), the Potency in assay [1] was 16.9 µM (active); in assay [2], 12 µM (active); in assay [3] it was 7.28 µM (active); in assay [7], 6.49 µM (active).

In the case of `Nc1nc2c(c(N3CC[C@@H](N)C3)n1)CCCc1ccccc1-2`, the values for the Potency in assay [1], in assay [3] and in assay [7] were 3.38 µM (active), 20.5 µM (active) and 18.3 µM (active), respectively. For the same molecule, the Potency entry in assay [2] is “inactive”.

Regarding `C=CC(=O)Nc1cc(-n2c(=O)ccc3cnc4ccc(-c5ccc(NS(C)(=O)=O)cc5)cc4c32)ccc1C`, in assay [1], the Potency entry is “inactive”. Further, the Potency was 1.51 µM (active) in assay [2], 3.26 µM (active) in assay [3] and 3.66 µM (active) in assay [7].

For the molecule `CNC(=O)[C@@H](c1ccccc1)N1CCc2cc(OC)c(OC)cc2[C@@H]1CCc1ccc(C(F)(F)F)cc1`, the Potency in assay [1] is 4.77 µM (active); in assay [2] it was 6.74 µM (active); in assay [3], 23 µM (active); in assay [7] it was 16.3 µM (active).

On to `Cc1c(C(=O)Nc2ccc(N3CCC(N4CCOCC4)CC3)c(C#N)c2)cnn1-c1ccc(Cl)cc1`, for which the Potency in assay [1] is 12 µM (active); in assay [2], 2.13 µM (active); in assay [3] it was 0.23 µM (active); in assay [7], 0.23 µM (active).

In the case of `O=C(CCl)Nc1cccc(NC2=NS(=O)(=O)c3ccccc32)c1`, the Potency result in assay [1] is “inactive”. The Potency in assay [2] was 15.1 µM (active); in assay [3] it was 9.34 µM (active); in assay [7] it was 6.61 µM (active).

For the molecule `COC1CCN(c2cccc(-c3cc(NC(C)=O)nc(-n4nc(C)cc4C)n3)n2)CC1`, the Potency is 6.01 µM (active) in assay [1], 10.7 µM (active) in assay [2], 20.5 µM (active) in assay [3] and 16.3 µM (active) in assay [7].

Consider `COc1cc(CCc2cc(NC(=O)c3ccc(N4CC(C)NC(C)C4)cc3)n[nH]2)cc(OC)c1` (stereo not drawn), for which the Potency was 12 µM (active) in assay [1], 9.16 µM (active) in assay [3] and 10.3 µM (active) in assay [7]. In addition, the Potency entry in assay [2] was “inactive”.
